# Compound activity (PubChem)
# Rv3671c protease: Rv3671c (M. tuberculosis) protease inhibition. P9WHR9. inhibition, % at 5.96 µM. 320,000 tested, 0.048% active. AID 2606; in the data active = inhibition above about 38%;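 note: extracellular domain of Rv3671c used as enzyme; 0% = enzyme with DMSO and 100% = no enzyme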
# FBA Mtb inh: inhibitors of M. tuberculosis fructose-bisphosphate aldolase | purified M. tuberculosis FBA, fluorescence read-out | inhibition, % at 1 µM | 360,000 tested, 2.3% active | AID 588726; in the data active = inhibition above about 27%;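 note: 0% = vehicle and 100% = reference inhibitor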
# GDH-TPI counter-1: inhibits GDH-TPI coupling enzymes, artifact for Mtb FBA screen | GDH-TPI coupled enzyme counterscreen, NADH absorbance | inhibition, % at 4.8 µM | 360,000 tested, 1.2% active | AID 588335; in the data active = inhibition above about 30%;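 note: 0% = DMSO wells and 100% = wells lacking the enzyme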
# Mtb UGM inh: inhibitors of M. tuberculosis UDP-galactopyranose mutase. P9WIQ1. purified UGM, fluorescence polarization probe displacement. inhibition, % at 10 µM. 320,000 tested, 0.06% active; in the data active = inhibition above about 10%, passing the limit was not always enough
# Mtb betalactam: beta-lactam sensitization of Mtb H37Rv. 330,000 tested, 0.27% active. M. tuberculosis H37Rv growth with meropenem, percent inhibition. inhibition, % at 25 µM;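 note: growth measured after seven days incubation then overnight dye step; 0% = bacteria only wells and 100% = bacteria with antibiotic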
# RecA splice inh: blocks M. tuberculosis RecA intein splicing; cell-free RecA intein splicing, fluorescence; inhibition, % (no concentration beside the values); 290,000 tested, 0.75% active; in the data active = inhibition above about 30%;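 note: 0% = vehicle wells and 100% = reference inhibitor control wells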
# Mtb FBA confirm: Mtb FBA inhibition, confirmed; shares compounds with FBA Mtb inh; purified M. tuberculosis FBA, fluorescence read-out; inhibition, % at 1 µM; 5,600 tested, 78% active; in the data active = inhibition above about 27%;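 note: 0% = vehicle wells and 100% = reference inhibitor wells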
# GDH-TPI counter-2: counter-screen for M. tuberculosis FBA inhibitors: GDH-TPI coupled enzyme inhibition; 5,600 tested, 81% active; inhibition, % at 1 µM; shares compounds with FBA Mtb inh; GDH-TPI coupled enzyme counterscreen, fluorescence; AID 652141; in the data active = inhibition above about 10%
# GDH-TPI DR: counter-screen for M. tuberculosis FBA inhibitors: GDH-TPI dose response; IC50, µM; 170 tested, 79% active; GDH-TPI coupled enzyme assay, fluorescence, artifact counterscreen; shares compounds with FBA Mtb inh; AID 652145
# * hit, by the source's call; / = no result given; + = active, no number. In the library only some 4% were active in any assay of this set; here they are far more common. Unless noted, the rule behind the calls is not given here.
SMILES,Rv3671c protease,FBA Mtb inh,GDH-TPI counter-1,Mtb UGM inh,Mtb betalactam,RecA splice inh,Mtb FBA confirm,GDH-TPI counter-2,others
CC(=O)Oc1ccc(Cl)cc1CN(C(C)=O)C1CCCCC1,/,-0.4,6.8,/,/,/,/,/,
Nc1ncc2c(n1)-c1ccccc1CC2,12.3,63.6*,19.2,2.4,-11.5,0.1,17.2,9.3,
CCCCN(CC)CCNC(=O)c1cc2c(-c3ccccc3F)nn(C)c2s1,0.1,45.8*,4.1,0.4,4.2,6.3,46.8*,35.4*,
COCCCNC(=O)c1c(NC(=O)c2ccco2)n(Cc2ccccc2)c2nc3ccccc3nc12,-20.7,44.7*,15.4,-1.3,11.6,-71.8,46.9*,37.2*,
Cc1ccccc1OCC(=O)NCCC(=O)O,7.6,-0.1,6.6,2.2,6.3,-0.8,/,/,
CCN(CC)CCCNC(=O)c1ccc(S(=O)(=O)Nc2ccc(C)c(C)c2)cc1,-7.8,-0.7,1.5,-1.4,2.3,/,/,/,
CCN(c1ccccc1)S(=O)(=O)c1cccc(C(=O)NCc2ccncc2)c1,-5.8,-0.7,2.8,3.7,-3.1,-1.1,/,/,
Cc1ccc(S(=O)(=O)/N=C(/Nc2cccc3ccccc23)c2ccc(F)cc2)cc1,3.3,2.4,-3.7,-3.5,-1.2,-2.1,/,/,
O=C(NC1CCCCC1)c1ccc2[nH]c(=O)c(=O)[nH]c2c1,1.0,41.1*,10.9,-2.0,-6.5,1.2,15.2,8.0,GDH-TPI DR=4.28*
O=c1c2ccccc2oc2cc(Br)ccc12,/,0.0,5.3,/,/,/,/,/,
O=C(O)CC1(CC(=O)NCc2ccncc2)CCCCC1,-4.9,0.1,-6.9,0.2,-4.3,2.0,/,/,
O=c1nc(-c2ccccc2)n(-c2ccccc2)[nH]1,-0.7,38.8*,-3.8,0.9,8.7,0.8,156.5*,128.8*,
CCOc1ccc2[nH]c3c(NCCC(C)C)ncnc3c2c1,/,49.1*,0.0,1.4,0.1,0.6,5.9,-5.7,
CCN(C(=O)c1cc2c(=O)n3ccccc3nc2s1)C1CCCCC1,3.7,72.2*,7.4,2.4,0.1,-37.8,55.8*,32.2*,
Brc1c(-c2ccc3c(c2)OCO3)nc2ncccn12,7.8,2.7,8.6,0.7,86.8,-2.3,/,/,
Cc1ccc2cc(C#N)c(NCCNC(=O)C3CC3)nc2c1C,-3.5,32.4*,-1.6,2.1,-3.1,-27.6,133.1*,111.2*,
COc1ccc(C(=O)CSc2nccn2C)c(OC)c1,/,-0.5,6.5,-1.4,-5.3,1.4,/,/,
CC1(C(=O)NCCc2ccccc2)Cc2c(-c3ccccc3)ccnc2O1 (configuration not stated),/,5.3,5.3,/,/,/,/,/,
CC(=O)c1cccc(-c2ccnc3c2CC(C(=O)NCc2cccs2)O3)c1 (configuration not stated),/,2.0,9.1,/,/,/,/,/,
C/C(=N\NC(=O)c1ccc(-c2ccccc2)cc1)c1ccco1,-2.7,0.9,8.4,0.2,81.8,14.3,/,/,
Cc1cccc(C)c1NC(=O)CSc1nc2[nH]c(=O)cc(O)c2s1,10.8,-0.9,11.9,-1.2,-0.7,/,/,/,
Cc1cnc(CN(C)C(=O)c2ccc3oc(Cc4ccc(Cl)cc4)nc3c2)[nH]1,-2.7,-3.7,2.2,0.9,6.4,1.7,/,/,
CCOC(=O)N1CCN(C(=O)Nc2cccc3ccccc23)CC1,-2.1,31.3*,-4.9,/,3.6,0.6,169.6*,155.6*,
COc1ccc2[nH]c3c(NCCCOC(C)C)ncnc3c2c1,8.1,99.5*,2.2,1.5,-1.8,1.0,63.1*,47.3*,
COc1ccc(-c2cnc3cccnn23)cn1,/,29.4*,-3.6,/,/,/,-8.1,-6.7,
SMILES,Rv3671c protease,FBA Mtb inh,GDH-TPI counter-1,Mtb UGM inh,Mtb betalactam,RecA splice inh,Mtb FBA confirm,GDH-TPI counter-2,others
O=C(COc1ccc2c3c(c(=O)oc2c1)CCC3)N[C@@H](Cc1ccccc1)C(=O)O,-0.4,27.4*,20.6,2.4,-0.9,-1.3,8.7,-5.8,
CCC(CC)=NNc1ccc(S(N)(=O)=O)cc1[N+](=O)[O-],0.5,-10.4,7.4,0.1,-0.8,2.0,/,/,
COCCNc1cc(C)nc2c(-c3ccccc3OC)c(C)nn12,2.5,5.6,13.7,0.8,-6.1,1.1,/,/,
COc1ccc(CC(=O)Nc2ccc(-c3cn4ccccc4n3)cc2)cc1OC,6.8,71.3*,16.1,0.2,-4.2,-0.5,-6.0,-6.3,
Cc1coc2cc3oc(=O)cc(C)c3cc12,-3.5,19.6,21.7,1.4,4.5,-1.7,/,/,
CCCC(C(=O)Nc1ccc2c(C)cc(=O)oc2c1)c1ccccc1 (configuration not stated),-0.4,27.9*,10.7,-0.2,-7.3,-0.5,10.8,3.8,GDH-TPI DR=2.81*
COCCCNC(=O)c1c(N)n(/N=C/c2cccnc2)c2nc3ccccc3nc12,-9.6,-5.8,9.1,-0.5,19.6,-8.8,/,/,
CCOC(=O)CC(=O)CSc1nc(-c2cccnc2)ccc1C#N,-11.8,38.3*,26.1,-1.9,4.7,-33.9,+,+,
O=C(CCS(=O)(=O)c1ccc(Br)cc1)NC1CCCCCC1,0.4,-1.1,0.5,-0.7,-1.2,-2.2,/,/,
c1ccc(N2CC3CCc4ccccc4C3=N2)cc1 (configuration not stated),16.1,58.2*,5.4,-2.4,3.8,/,46.3*,31.4*,
COC(=O)CN(c1ccc2c(c1)OCCO2)S(=O)(=O)c1ccccc1,0.7,36.7*,1.4,-1.2,-14.9,0.7,12.1,-1.3,GDH-TPI DR=>10
Cc1cc(=O)oc2cc(OC(C)C(=O)O)c(Cl)cc12 (configuration not stated),-15.1,31.5*,9.0,0.9,-4.1,-3.1,3.2,4.3,
CCN(C(=O)COc1ccc(C)cc1OC)c1cccc2ccccc12,7.1,-0.7,2.2,3.3,1.3,/,/,/,
O=C(NC1CCCCC1)c1cccc2c(-c3ccc(F)c(F)c3)coc12,/,0.6,8.9,/,/,/,/,/,
CC(C)c1ccccc1NC(=O)Nc1nnc([C@H]2C[C@H](O)[C@@H](CO)O2)s1,/,-2.4,-7.1,/,/,/,/,/,
CCC(=O)Oc1ccc2c(C)cc(=O)oc2c1C(=O)CC,4.8,7.7,7.7,2.2,-1.9,5.2,/,/,
O=c1cc(C(F)F)oc2c1ccc1ccccc12,2.4,31.2*,16.7,5.0,5.8,0.0,59.1*,45.7*,
